# An excerpt weighted towards active compounds, which were near 6.7% of everything screened.
# T cruzi growth-1 = inhibitors of T. cruzi proliferation. T. cruzi beta-gal in NIH3T3, GalScreen luminescence, 90 h. inhibition, % at 8.34 µM. 5.9% of 77,000 active. AID 624255;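 active = mean inhibition above about 93%, with at least 55% of replicates each passing it, limit read from the data, passing the limit was not always enough; inconclusive = only one of those two conditions holds; inactive = neither condition holds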
# C diff growth = blocks growth of Clostridium difficile; 0.25% of 86,000 active; AID 1259249; growth activity, negative = inhibition, % at 16 µg/mL (by protocol); Clostridium difficile clinical isolate growth, OD600, 24 h; stronger effect = lower value;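 active = mean growth activity at or below -80% and every replicate also at or below -80%; inconclusive = mean at or below -80% but some replicate above -80%; inactive = mean growth activity above -80%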;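 note: 0% = DMSO wells and -100% = levofloxacin 16 µg/mL wells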
# Pf Dd2 growth = P. falciparum Dd2 growth inhibition | 2.3% of 94,000 active | activity change, % at 10 µM | SYBR Green, 72 h; stronger effect = lower value; in the data active = activity change below about -80%; inconclusive = no clear call, values can overlap the other calls
# T cruzi growth-2 = Trypanosoma cruzi proliferation inhibition. shares compounds with T cruzi growth-1. T. cruzi beta-gal in NIH3T3, GalScreen luminescence, 90 h. inhibition, % at 8.35 µM. 72% of 5,600 active. AID 651739;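 active = mean replicate inhibition above about 95% and at least 55% of replicates individually reaching it, limit read from the data; inconclusive = only one of the two criteria is met; inactive = neither criterion is met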
# T cruzi growth-3 = blocks T. cruzi growth in NIH3T3 host cells; shares compounds with T cruzi growth-1; T. cruzi beta-gal in NIH3T3, GalScreen luminescence, 90 h; inhibition, % at 2.09 µM; 21% of 5,600 active; AID 651740;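 active = mean inhibition above about 95%, with at least 55% of replicates also reaching it, limit read from the data; inconclusive = meets just one of the two conditions; inactive = meets neither condition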;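 note: plate controls were neutral control median for no effect and positive control median for full effect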
# 3T3 cytotox = kills mouse NIH/3T3 fibroblasts; 14% of 5,600 active; cytotoxicity (signal decrease), % at 8.35 µM; shares compounds with T cruzi growth-1; NIH/3T3 viability, CellTiter-Glo ATP luminescence, 90 h;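 active = mean signal decrease across replicates above about 35% based on untreated-well scatter, with enough replicates individually passing, limit read from the data; inconclusive = no rule stated though some were filed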;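 note: 0% = median of neutral control wells and 100% = median of positive control wells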
# 3T3 cytotox 2 = NIH/3T3 (mouse) viability loss. NIH/3T3 viability, CellTiter-Glo ATP luminescence, 90 h. 56% of 5,600 active. shares compounds with T cruzi growth-1. inhibition, % at 24.9 µM;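 active = mean loss of cell viability signal at or above a set limit, and enough replicates individually reaching it; inconclusive = meets only the mean limit or only the replicate share; inactive = meets neither condition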;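 note: 0% = median of neutral control wells and 100% = median of positive control wells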
# An asterisk follows results filed as active; ? = inconclusive; / = no result shown; ! = not active in a repeat.
SMILES,T cruzi growth-1,C diff growth,Pf Dd2 growth,T cruzi growth-2,T cruzi growth-3,3T3 cytotox,3T3 cytotox 2
C[C@@H]1CN([C@@H](C)CO)S(=O)(=O)c2ccc(/C=C/c3ccccc3)cc2O[C@H]1CN(C)C(=O)Nc1ccc(F)cc1,131*,-9,-73,99*,96*,39*,61*
COCC#Cc1cnc2c(c1)C(=O)N([C@H](C)CO)C[C@@H](C)[C@@H](CN(C)S(=O)(=O)c1ccccc1)O2,11,1,8,/,/,/,/
CCCC#Cc1ccc2c(c1)O[C@@H](CN(C)Cc1cccnc1)[C@@H](C)CN([C@@H](C)CO)S2(=O)=O,96*,4,-39,99*,72,33,18
CCS(=O)(=O)N1CCCCN2[C@H](CO)[C@H](c3ccc(-c4ccc(C#N)cc4)cc3)[C@H]2C1,114*,-2,-39,96*,53,5,52*
Cc1ccc(S(=O)(=O)Nc2ccc3c(c2)C(=O)N(C)[C@@H]2CC[C@H](CC(=O)O)O[C@H]2CO3)cc1,-2,-1,4,/,/,/,/
C[C@@H]1CCCCO[C@H](CN(C)Cc2ccncc2)[C@H](C)CN([C@H](C)CO)C(=O)c2cc(NC(=O)CCC(F)(F)F)ccc2O1,96*,0,25,44,0,-5,10
COc1ccc(S(=O)(=O)Nc2ccc3c(c2)C(=O)N([C@@H](C)CO)C[C@H](C)[C@@H](CN(C)C(=O)Nc2ccc(C(F)(F)F)cc2)OCCCC[C@H](C)O3)cc1,60,2,-75,/,/,/,/
CC(C)C#Cc1ccc([C@H]2[C@@H](CO)N(C(=O)c3ccccn3)[C@H]2C#N)cc1,97*,2,-45,98*,80,15,16
N#C[C@@H]1[C@@H](c2ccc(C3=CCCCC3)cc2)[C@@H](CO)N1C(=O)NC1CCCC1,/,-7,-44,/,/,/,/
C[C@@H]1CCCCO[C@@H](CN(C)CC2CCCCC2)[C@@H](C)CN([C@@H](C)CO)C(=O)c2cc(NS(=O)(=O)c3ccc(Cl)cc3)ccc2O1,64,-7,-19,/,/,/,/
CN(C)c1ccc2c(c1)[C@@H]1C[C@H](CC(=O)NCC3CC3)O[C@@H](CO)[C@@H]1O2,31,5,5,/,/,/,/
C[C@@H]1CCCCO[C@H](CN(C)C(=O)C2CCCCC2)[C@@H](C)CN([C@@H](C)CO)C(=O)c2cc(NC(=O)CCCN(C)C)ccc2O1,-24,/,-7,/,/,/,/
COc1ccc(CN2C[C@@H](C)[C@@H](OC)CN(C)C(=O)c3cc(NC(=O)c4nc5ccccc5s4)ccc3OC[C@H]2C)cc1,/,/,-79,/,/,/,/
COc1cccc(NC(=O)N2CC3(C2)[C@H](c2ccccc2)[C@@H](CO)N3C(C)=O)c1,/,3,14,/,/,/,/
COc1cccc(S(=O)(=O)N2CCCCN3[C@H](CO)[C@H](c4ccc(C#CC(C)C)cc4)[C@@H]3C2)c1,88,-1,-11,/,/,/,/
C[C@@H]1CCCCO[C@H](CN(C)Cc2ccc(C(=O)O)cc2)[C@@H](C)CN([C@@H](C)CO)C(=O)c2cc(NC(=O)Nc3ccc4c(c3)OCO4)ccc2O1,8,-4,18,/,/,/,/
CC(C)C#Cc1ccc([C@H]2[C@@H](CO)N(C(=O)C3CC3)[C@H]2C#N)cc1,-25,8,19,/,/,/,/
Cc1cc(C(=O)Nc2cccc3c2O[C@H](CN(C)C(=O)NC2CCCCC2)[C@@H](C)CN([C@H](C)CO)C3=O)n(C)n1,-23,0,0,/,/,/,/
COc1ccccc1C#Cc1ccc([C@H]2[C@@H](C#N)N(C(=O)C3CCC3)[C@@H]2CO)cc1,?,1,-77,106*,108*,2,96*
COc1cccc(S(=O)(=O)N(C)C[C@H]2Oc3cc(C#CCC(C)C)ccc3S(=O)(=O)N([C@H](C)CO)C[C@H]2C)c1,?,14,-63,97*,115*,29,74*
CN1C(=O)c2cc(NC(=O)c3cccc(F)c3)ccc2OC[C@@H]2O[C@H](CC(=O)NCC3CCCCC3)CC[C@@H]21,117*,3,/,94,34,43*!,85*
COc1ccc2c3c([nH]c2c1)[C@H](CO)N(C(=O)C1CC1)CC31CCN(Cc2nccs2)CC1,/,-4,-51,/,/,/,/
C[C@@H]1CN([C@@H](C)CO)C(=O)c2cc(NC(=O)Nc3ccc(C(F)(F)F)cc3)ccc2O[C@H]1CN(C)S(=O)(=O)c1cccs1,?,1,-8,80,48,?,57*
C[C@@H]1CN([C@H](C)CO)S(=O)(=O)c2ccc(C#Cc3cccc(F)c3)cc2O[C@@H]1CN(C)C,-81,5,-62,/,/,/,/
C[C@@H]1CCCCO[C@H](CN(C)C(=O)c2ccncc2)[C@@H](C)CN([C@H](C)CO)C(=O)c2cc(NC(=O)CCCCCC(=O)Nc3ccccc3N)ccc2O1,7,2,9,/,/,/,/
SMILES,T cruzi growth-1,C diff growth,Pf Dd2 growth,T cruzi growth-2,T cruzi growth-3,3T3 cytotox,3T3 cytotox 2
CCCNC(=O)Nc1ccc2c(c1)C(=O)N(C)[C@H]1CC[C@H](CC(=O)Nc3ccccc3F)O[C@@H]1CO2,-27,7,-12,/,/,/,/
C[C@@H]1CCCCO[C@H](CN(C)C(=O)Nc2ccc(F)cc2)[C@@H](C)CN([C@@H](C)CO)C(=O)c2cc(NC(=O)Cc3ccccc3)ccc2O1,94,0,-61,/,/,/,/
O=S(=O)(c1ccc(-c2ccccc2)cc1)N1C[C@@H]2N[C@H](C1)C2c1ccc(-c2cncnc2)cc1 (stereo partly drawn),/,5,2,/,/,/,/
C[C@H]1CCCCO[C@H](CN(C)Cc2ccncc2)[C@@H](C)CN([C@@H](C)CO)C(=O)c2cc(NC(=O)Nc3ccc(F)cc3)ccc2O1,26,-2,30,/,/,/,/
C[C@@H]1CN([C@@H](C)CO)S(=O)(=O)c2ccc(/C=C/c3ccccc3)cc2O[C@H]1CN(C)Cc1cncnc1,121*,-7,-89*,112*,97*,54*,61*
C[C@H](CO)N1C[C@H](C)[C@H](CN(C)Cc2cccc(F)c2)Oc2cc(-c3ccc(F)cc3)ccc2S1(=O)=O,91,23,-1,/,/,/,/
COCC(=O)Nc1ccc2c(c1)[C@H]1C[C@H](CC(=O)NC3CCCCC3)O[C@H](CO)[C@H]1O2,10,/,6,/,/,/,/
C[C@@H]1CN([C@@H](C)CO)C(=O)c2cc(NC(=O)Cc3cn(C)c4ccccc34)ccc2O[C@H]1CN(C)C(=O)Nc1cccc2ccccc12,1,/,-56,/,/,/,/
C[C@@H]1CN([C@H](C)CO)S(=O)(=O)c2ccc(C3=CCCC3)cc2O[C@@H]1CN(C)Cc1ccccc1F,103*,-2,-70,99*,105*,4,107*

# Source: PubChem
